The full ranking holds about 33,000 sequences; the median of “e-score” is about -0.038, and the highest 2% start at about 0.33. This excerpt belongs to a sample that is enriched for the highest values.
The sequences below were run against T1, GST-Rok-C97-191 (Bacillus subtilis subsp. subtilis str. …, UniProt O34857 97-191) (assay: protein binding microarray; Rok is a gene silencer of Bacillus subtilis; high values mean tight binding). Conditions: protein: recombinant; tags: GST (pTH5325, pDEST15-Magic modified); dsDNA, one strand shown.
T1 sequence: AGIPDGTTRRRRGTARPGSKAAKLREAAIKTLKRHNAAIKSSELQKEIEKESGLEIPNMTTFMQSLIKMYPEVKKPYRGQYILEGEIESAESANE
How it was run: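 Each has a 25-mer constant primer and a 35-mer variable part from a de Bruijn sequence of order 10, covering every non-palindromic 8-mer at least 32 times (palindromic 16). Preference for each 8-mer is given as a rank-based, unitless enrichment score (E-score). Its range runs from 0.5 (most favored) to −0.5 (most disfavored).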

Sequence	binding signal [E-score]
CATTGATA	0.26
TTAATTAA	0.346
GTCGAGGA	-0.0836
AATCAATA	0.227
ACTGCACC	0.128
TACTGAGA	0.0745
ATGTGCAC	-0.0271
CTGTAATA	0.334
GCGGCAGA	-0.0665
ACAAATAT	0.337
AAATAGCA	0.0458
AACCGGTA	0.182
TTGTACAA	0.342
ACTACAAG	0.137
CCTGTCCC	0.0167
ATTCAATG	-0.0215
CGTAATTA	0.318
ACTCCAGC	0.114
AACTGCCC	-0.0946
ACCTACCT	0.154
AGCTAATA	0.366
CCTTCAAC	-0.0251
AAACTAAG	0.251
TACAACAA	0.353
CATGGAAC	-0.0493

Sequence	binding signal [E-score]
CATTTATC	0.218
AATTTCTA	0.355
AGATAGAA	0.308
AATGTCGT	-0.087
GACAAATA	0.111
CTAAGACC	-0.137
CATGTTAC	0.15
ACATTTAC	0.315
CTATCTTC	0.105
AAGTAAAG	0.104
ATAGCTAC	0.31
CACTACTG	0.0489
AATAGTAT	0.332
AAAACTGC	-0.0367
AACCGCGA	-0.00712
GAGTCTTA	-0.0226
AAAAAGAG	-0.0136
TTACTGAA	0.144
GCTAATTA	0.289
AACTACTG	0.424
ACATATGA	0.00179
CTAGTAGA	0.382
AAGTGGCC	-0.135
CACTAATC	0.1
GAGAAATA	0.345

Sequence	binding signal [E-score]
CGGCCGAG	-0.169
GCAGTTTA	0.113
GAATCGCC	0.00133
CTTTGCTC	-0.124
ATAGGTAC	0.257
GAAAGTAC	0.35
AGTACTCA	-0.0984
GCAGCAAC	-0.161
AATCTAAC	0.199
CAACCCTG	-0.104
AGTTAAAC	0.0755
AGTTCTAT	0.242
CAGACGCA	-0.191
ATTACCTA	0.337
AAATTTGG	0.0224
CAGTAATC	-0.0737
ACATTGCA	0.0494
TGGTCTAA	0.0359
GCATACTA	0.241
TGATAGAA	0.385
CGACTATC	-0.0118
ATTACAGC	0.215
GGGAAGGA	-0.18
ACTACGCA	-0.0187
AAAAGTGG	0.0303

Sequence	binding signal [E-score]
CGCTTCAC	-0.177
GGTTTCTA	0.353
CGATGACC	-0.125
CTAATATA	0.36
AAGATAAT	0.339
GCTCGTAA	0.0484
TTCAACAA	0.0826
GCAGTATA	0.224
GGTAACGA	0.0496
CCAGTAGA	0.176
ACGTCGAT	0.108
TGAAAGCA	0.0344
ACTCAAGA	-0.0762
CAGCCCAG	-0.136
TAGTTATA	0.39
GAACTACC	0.367
CAAATGTA	0.269
CGCATGAC	-0.0389
CTTCTAGC	0.138
ATACTAGA	0.305
CAATAGTC	0.0177
TCAGCCCA	-0.191
AACTAGCA	0.346
GTACCACA	0.0685
ACTTTCAT	0.0835

Sequence	binding signal [E-score]
AGTTATAC	0.241
GTAACCAA	0.000641
GGATGAAC	0.0137
GGAAACCA	-0.105
GGTAGCTA	0.357
AATTTAAT	0.321
ACAGCCGA	-0.00523
AAGTAGTC	0.226
GAGCTTGA	-0.0815
GGTTATAA	0.0781
TACAATAA	0.108
AAGTAGGA	0.0873
TACTGCTA	0.334
ATACTAAT	0.321
CTAAGTCA	-0.0334
ATTTGTAC	0.333
ACATCCGA	-0.00901
TGTAGTAA	0.286
ACGTGGCG	-0.166
GTACTGCA	0.119
CTCTACAA	0.00826
CTTTTTTA	-0.151
GAATGTAA	0.173
AATTTCTG	0.128
CATAATAC	0.191

Sequence	binding signal [E-score]
AAATTTCT	0.203
AACATATT	0.24
CACTAGTG	-0.0787
AGTACTTA	0.355
GCGGTTCC	-0.143
CTATTAAA	0.0376
AGCCAATA	-0.0503
TACCCATA	0.234
AATAGAAT	0.318
ACTGACCA	-0.00734
GAATCTAA	0.188
AGAAATTA	0.344
CCGGACAA	-0.145
ATAATCTA	0.289
GAATTCTA	0.363
CCTATCTA	0.319
CCCACTAG	0.0169
CCCGCTAC	-0.0971
CGTATATC	0.316
AAATACGT	0.343
CTGCAACA	0.0545
CTAAACGA	-0.0375
GGTATAAC	0.266
ACAGATAT	0.185
CGTAGAAA	0.338

Sequence	binding signal [E-score]
ATCTAAAC	0.0603
CTTCGAAC	-0.152
AACTAAAT	0.379
GAGAGTGC	-0.103
GGTAAATA	0.318
ACTACGAA	0.163
AGTAGTTA	0.424
AATCTAGC	0.234
AAGCAAGC	-0.165
CACTTGTA	0.238
CGGTAGTC	0.174
GATTTATA	0.304
AAAACTAG	0.364
ACTACCCA	0.332
AAGTAAGG	0.0741
CTAGTCGA	0.131
GGTACTAA	0.249
AATTTACC	0.345
TGCTGGAA	-0.107
AGAAACTG	0.0822
CGCGCTAC	-0.0357
ATTCTAGC	0.249

— publication PMC6212790, “How bacterial xenogeneic silencer rok distinguishes foreign from self DNA in its resident genome”
